Bioassay records from PubChem.
Shiga toxin inh: inhibitors of Shiga toxin in Vero cells; AID 2315; inhibition, % at 38.7 µM; Vero cells, Shiga toxin protein synthesis inhibition reporter; actives 9.2% (n = 290,000); in the data active = inhibition mostly above about 28%, no sharp cut-off; inactive = mostly below about 43%; also: 0% is about no effect
Cycloheximide cs: counter-screen for Shiga toxin inhibitors: cycloheximide protein synthesis inhibition | cell reporter, cycloheximide protein synthesis inhibition counterscreen | max response, % | actives 12% (n = 300,000); in the data active = max response mostly above about 13%, no sharp cut-off; inactive = mostly below about 14%; also: read at 38.3 µM for the half of the compounds with a filed dose; 0% is about no effect
Giardia FBPA inh: inhibitors of Giardia lamblia fructose-1,6-bisphosphate aldolase | purified Giardia FBPA | AID 2451 | Potency, µM (titrated, usually from 59.6 µM), for inactives: at the highest dose activity, negative = inhibition, most hits filed as inhibitors | actives 0.71% (n = 290,000) | A8B2U2; also: potency is read from the fitted curve at half-maximal effect; % is scaled to controls: 0 for no effect and ±100 for the full control effect; nearly all actives have a fitted effect of over 55% in size
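40 nM FBPA preincubated 10 min at RT with compound (up to 57.5 uM final), then substrate plus GAPDH/TPI/NAD/arsenate coupling and diaphorase/resazurin added. Fluorescence read after 20 min at RT, 525/598 nm.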
RE007 growth inh: less growth of the S. pombe RE007 Vpr strain | S. pombe RE007 Vpr strain, BacTiter-Glo ATP luminescence, 24 h | actives 0.21% (n = 360,000) | Potency, µM (highest dose often 92.2 µM), for inactives: top-dose activity change, negative = less growth, hits mostly inhibitors; active = well fitted falling curve with a large enough effect; inconclusive = small, poorly fitted or top-dose-only effect; inactive = no such curve, though single readings can be large or run the other way; also: potency is read from the fitted curve at half-maximal effect; % is scaled to controls: 0 for no effect and ±100 for the full control effect; nearly all actives have a fitted effect of over 50% in size
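Fission yeast RE007 carrying one integrated HIV-1 vpr copy, seeded at OD 0.01 in PMG+AL medium with 23 nL pinned compound. Grown 24 h at 30 degrees; viability read by BacTiter-Glo luminescence after 5 min.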
LmPK inhibitor: LmPK (Leishmania mexicana) enzyme inhibition; Potency, µM (doses to about 57.5 µM), for inactives: at the highest dose activity change, negative = inhibition, hits mostly inhibitors; actives 0.37% (n = 290,000); purified LmPK, Kinase-Glo ATP luminescence, 1 h; also: potency is read from the fitted curve at half-maximal effect; % is scaled to controls: 0 for no effect and ±100 for the full control effect
Target sequence (Q27686 whole entry, looked up): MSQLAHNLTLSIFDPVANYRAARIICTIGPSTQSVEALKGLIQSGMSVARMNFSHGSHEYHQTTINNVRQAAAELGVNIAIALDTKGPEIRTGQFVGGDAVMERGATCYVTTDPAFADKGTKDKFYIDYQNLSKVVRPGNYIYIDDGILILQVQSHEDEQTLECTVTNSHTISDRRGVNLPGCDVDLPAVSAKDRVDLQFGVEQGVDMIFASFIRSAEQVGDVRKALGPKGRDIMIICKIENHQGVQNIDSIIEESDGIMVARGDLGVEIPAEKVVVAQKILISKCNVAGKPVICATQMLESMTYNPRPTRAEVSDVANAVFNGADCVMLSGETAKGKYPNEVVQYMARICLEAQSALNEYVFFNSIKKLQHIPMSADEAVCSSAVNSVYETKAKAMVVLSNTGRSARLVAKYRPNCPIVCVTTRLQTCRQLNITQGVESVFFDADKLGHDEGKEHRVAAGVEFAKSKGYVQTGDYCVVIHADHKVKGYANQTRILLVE
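qHTS format; LmPK 0.1 nM; substrates PEP 0.5 mM and ADP 0.1 mM. One-hour room-temperature incubation, then coupled luciferase luminescence; 0.5 nM enzyme wells mark activation.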
Tb PYK inh: inhibitors of Trypanosoma brucei pyruvate kinase; Q57TT1; TbPYK enzyme, Kinase-Glo Plus ATP luminescence, 45 min; Potency, µM (top dose mostly 76.8 µM), without a hit: at the highest dose activity, negative = inhibition, most hits filed as inhibitors; actives 0.12% (n = 410,000); AID 624173; also: potency is read from the fitted curve at half-maximal effect; % is scaled to controls: 0 for no effect and ±100 for the full control effect; nearly all actives have a fitted effect of over 50% in size
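Activity of T. brucei pyruvate kinase was followed by Kinase-Glo Plus luminescence after the enzyme reacted 45 min at room temperature with 130 uM ADP (final) and substrate. Test compounds were added before ADP at multiple concentrations.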
* marks the source's active call; other numbers are inactive results; ? = inconclusive; . = no result shown; ! = not confirmed by another sample; [ ] = remark or other dose. Many of the other results were omitted from the sample, so hits are more common in it than they were. Unless noted, calls follow the shape of the dose curve; as a rule, active = well fitted curve in the direction sought with a large enough effect; inconclusive = small, poorly fitted or top-dose-only effect, or another doubt; inactive = no such curve, though single readings can be large; an effect the other way counts as inactive or inconclusive.

SMILES	Shiga toxin inh	Cycloheximide cs	Giardia FBPA inh	RE007 growth inh	LmPK inhibitor	Tb PYK inh
N#Cc1ccc(CN2CC[C@@]3(CCCN(S(=O)(=O)c4ccccc4)C3)C2)cc1	.	.	3%	.	.	-5%
CCOc1ccc(NC(=S)NC(=O)C2CCCC2)cc1	69*	16*	.	-24%	2%	-11%
CC1(C(=O)NNC(=O)c2ccc(=O)oc2)CC1Br (configuration not stated)	24	13*	12%	-8%	9%	2%
CCC(=O)N1CCc2cc(CNC(=O)Cc3ccc(F)cc3)ccc21	.	.	.	.	.	2%
O=C(/C=C\N1CCOCC1)c1ccc(Br)cc1	34*	27*	-5%	-28%	0%	6%
CC1(C)Cc2c(cnn2-c2ccc(F)cc2)C(NC(=O)CCn2cncn2)C1 (configuration not stated)	16	25*	.	13%	-6%	4%
Cc1[nH]c2ccccc2c1C(=O)/C=C/c1ccccc1Cl	81*	40*	-9%	-5%	0%	-5%
NCCCC[C@H](NC(=O)[C@@H](Cc1ccccc1)NC(=O)[C@H](Cc1c[nH]c2ccccc12)NC(=O)[C@@H](CCCCN)NC(=O)[C@@H](Cc1c[nH]c2ccccc12)NC(=O)[C@@H](N)Cc1cnc[nH]1)C(N)=O	-7	-8	2%	.	.	.
Cc1ccc(Nc2nnc(SCn3nnc4ccccc4c3=O)s2)cc1	116*	31*	-12%	-12%	7%	2%
CSc1ccc(-c2nc(CSCC(=O)NC3CC3)c(C)o2)cc1	27*	20*	-17%	-1%	1%	3%
Cc1ccc(S(=O)(=O)Nc2ccc3cn[nH]c3c2)cc1	.	.	.	5%	.	2%
OC(c1cccc(Cl)c1)c1ncc(-c2cccc(C(F)(F)F)c2)[nH]1 (configuration not stated)	.	.	.	-17%	.	-3%
CN(C)C(=O)CNC(=O)CN1C(=O)NC2(CCCc3sccc32)C1=O (configuration not stated)	-9	-5	?	-25%	1%	0%
CCN(CC)CC(=O)Nc1c(C)cc(C(C)(C)C)cc1C	40*	32*	-9%	17%	7%	0%
CCOC(=O)Cn1nc(N2CCN(c3ccc(F)cc3)CC2)ccc1=O	.	.	.	.	.	2%
CCC(=O)Nc1ccc(F)c(Cl)c1	24	3	14%	3%	-1%	-6%
CCOC(=O)CC(=O)CSc1nnc2c(n1)[nH]c1ccccc12	70	20*	4%	14%	4%	-5%
O=C(NCCSCc1ccc(Cl)cc1)C1CCN(S(=O)(=O)Cc2ccccc2)CC1	.	.	.	.	.	-5%
Clc1ccc(CNc2ncccn2)cc1	43*	26*	11%	7%	-1%	0%
Cc1occc1-c1nnc(SCC(=O)N2CCOCC2)o1	24	3	0%	-5%	-5%	2%
O=C(Nc1nnc(-c2ccco2)o1)c1ccc(Cl)cc1	42*	29*	?	-4%	-13%	2%
Cc1ccc([N+](=O)[O-])cc1NC(=O)c1ccoc1C	48*	35*	1%	-7%	-3%	-12%
Cc1ccc(-c2cc(C(=O)Nc3cc(C)ccc3C)[nH]n2)c(O)c1	30*	18*	0%	28%	-7%	10%
CC(=O)Nc1ccc(C(=O)N/N=C/c2ccccc2OCc2ccccc2)cc1	21	2	8%	-12%	6%	1%
CCOC(=O)c1c(-c2ccc(OC)cc2)oc2c1C(OC(C)=O)CCC2 (configuration not stated)	.	.	.	1%	.	1%
SMILES	Shiga toxin inh	Cycloheximide cs	Giardia FBPA inh	RE007 growth inh	LmPK inhibitor	Tb PYK inh
Cc1ccc(C(=O)c2oc3ccccc3c2NC(=O)c2cc(-c3cc(C)ccc3O)n[nH]2)cc1	3	-5	2%	-17%	7%	0%
Cc1ccc(C[C@H](C(=O)O)N2C(=O)c3ccc(C(=O)O)cc3C2=O)cc1	5	-3	11%	.	.	.
Cc1ncsc1CCC(=O)N1CCCC(C(=O)c2ccc3c(c2)OCO3)C1 (configuration not stated)	33	23*	-1%	-12%	-2%	1%
Cc1ccc2sc(-c3ccc(NC(=O)/C=C\C(=O)O)cc3)nc2c1	112*	40*	3%	-26%	-4%[11.5 µM]	?
CC(C)c1ccc(C(O)c2nc3ccccc3n2C)cc1 (configuration not stated)	22	9	1%	2%	0%	-5%
CN(C)c1ccc(/C=C(/NC(=O)c2ccccc2)C(=O)N/N=C/c2ccc([N+](=O)[O-])c(O)c2)cc1	47*	52*	-9%	-2%	3%	1%
Cc1ccc(N2C(=O)C(CC(=O)Nc3ccc(F)cc3)N(CCC3=CCCCC3)C2=O)cc1 (configuration not stated)	.	.	.	.	.	-2%
O=C(N/N=C/c1cn(CC(=O)N2CCOCC2)c2ccccc12)c1cccnc1	20	21*	2%	-7%	-7%	-5%
CC(=O)c1c(O)cccc1O	-15	-12	-6%	.	.	.
O=C1c2ccccc2-n2c1nc1ccccc1c2=O	52*!	32	?	?	-10%	9%
C/C(=N\NC(=O)c1ccc(NS(=O)(=O)c2cccs2)cc1)c1ccncc1	12	2	6%	12%	1%	1%
O=C(CCOc1ccccc1)Nc1ccc(Br)cc1	57*	38*	7%	8%	2%	3%
Cc1ccc(C(=O)OCCn2cc(C#N)c(=O)[nH]c2=O)cc1	-12	10	2%	9%	6%	-7%
CC(=O)c1ccc(S(=O)(=O)Nc2ccc(-c3ccc(N4CCCCC4)nn3)cc2)cc1	.	.	.	.	.	-12%
Cc1ccccc1NC(=S)Nc1ccccn1	52*	26*	-29%	-14%	4%	-15%
N[C@H](C(=O)O)c1cccc(O)c1	.	.	-2%	.	.	.
O.O=C([O-])CC([S-])C(=O)[O-].[Au+].[Na+].[Na+] (configuration not stated)	.	.	.	.	.	-8%
CCOC(=O)Cn1c(=O)n(C2CCCCC2)c2nc(-c3ccc(C(C)C)cc3)nc(C(N)=O)c21	.	.	.	.	.	-2%
CC(=O)Nc1ccc(NC(=O)c2cccc(-c3cc4ccccc4oc3=O)c2)cc1	49	31*	4%	0%	-3%	-8%
O=C(Nc1ccc2c(c1)OCCO2)c1ccccc1	69*	42*	-14%	-19%	?	-11%
CC(=O)Nc1ccc(C(=O)Nc2cccc(S(=O)(=O)N(C)c3ccccc3)c2)cc1	.	.	.	20%	.	2%
O=C(/C=C/c1ccccc1)NCCSCc1ccc(Cl)cc1	-17	0	5%	12%	-1%	-5%
Nn1c(SCC(=O)Nc2ccc(F)cc2F)nnc1-c1cccnc1	42	25*	1%	-9%	-16%	8%
